According to PubChem BioAssay (NCI):
Compounds without any hit were thinned out: in the full panel of roughly 83,000, 20% have a hit.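 In brief: 96-well plates, 48 h treatment, single concentration, percent growth endpoint.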 Calls of active or inactive are those of the source. The calls were made as follows: active = growth percent below 10; inactive = the rest.

Key:
Test in all cases: NCI-60 one-dose screen, 48 h (100 = growth as untreated, 0 = no growth, -100 = all killed)
Conditions in all cases: 10 µM unless noted
[1] = tested on: SK-MEL-2 melanoma
[2] = tested on: EKVX NSCLC
[3] = tested on: SN12C renal
[4] = tested on: UO-31 renal
[5] = tested on: TK-10 renal
[6] = tested on: ACHN renal
[7] = tested on: CAKI-1 renal
[8] = tested on: A498 renal
[9] = tested on: CCRF-CEM leukemia
[10] = tested on: MOLT-4 leukemia
[11] = tested on: SR leukemia
[12] = tested on: RPMI-8226 leukemia
[13] = tested on: OVCAR-8 ovarian
[14] = tested on: SK-OV-3 ovarian
[15] = tested on: IGROV1 ovarian
[16] = tested on: OVCAR-3 ovarian
[17] = tested on: HS 578T breast
[18] = tested on: NCI/ADR-RES ovarian
[19] = tested on: OVCAR-4 ovarian
[20] = tested on: OVCAR-5 ovarian

SMILES | growth [1] | growth [2] | growth [3] | growth [4] | growth [5] | growth [6] | growth [7] | growth [8] | growth [9] | growth [10] | growth [11] | growth [12] | growth [13] | growth [14] | growth [15] | growth [16] | growth [17] | growth [18] | growth [19] | growth [20]
C#CCOc1cccc(-c2nc(N)nc(Nc3ccccc3SSc3ccccc3Nc3nc(N)nc(-c4cccc(OCC#C)c4)n3)n2)c1 | 96.3% (inactive) | 37.3% (inactive) | 1.17% (active) | -78.6% (active) | 134% (inactive) | -76.4% (active) | 29.1% (inactive) | 73% (inactive) | 30.6% (inactive) | 44% (inactive) | -16.2% (active) | 22% (inactive) | 16.7% (inactive) | 91.5% (inactive) | -5.3% (active) | 79.7% (inactive) | 51.9% (inactive) | 5.66% (active) |  | 
NC(=O)n1c(=O)n(-c2cccc(C(F)(F)F)c2)c(=O)c2cc(-c3ccc(F)cc3F)ccc21 | -20.1% (active) | -0.656% (active) | 1.52% (active) | 4.54% (active) | 8.59% (active) | -3.85% (active) | -21.6% (active) | -26.4% (active) | 9.98% (active) | 0.274% (active) | 4.71% (active) | -30.6% (active) | 8.4% (active) | -12.9% (active) | 14.8% (inactive) |  | -6.46% (active) | 2.36% (active) | 28.4% (inactive) | 
CCCCCCNC(=O)Oc1ccc(/C(=C(/C)c2ccc(Cl)cc2)c2ccc(OCCN3CCCCCC3)cc2)cc1 | 108% (inactive) | 76.8% (inactive) | 70% (inactive) | 51.8% (inactive) | 95.8% (inactive) | 87.3% (inactive) | 64.9% (inactive) | 74.5% (inactive) | 46.2% (inactive) | 33.3% (inactive) | 2.59% (active) | 64.3% (inactive) | 78.2% (inactive) | 96% (inactive) | 68.4% (inactive) |  | 63.8% (inactive) | 79.4% (inactive) | 61% (inactive) | 
CN1CCN(c2ccc(Nc3nc(NCCCNS(=O)(=O)c4cccc5ccccc45)c4sccc4n3)cc2)CC1 | -81.7% (active) | 36.1% (inactive) | -3.36% (active) | -51.1% (active) | -40.6% (active) | -23.8% (active) | -52.7% (active) | -70.5% (active) | 7.22% (active) | -3.37% (active) | 4.12% (active) | -2.5% (active) | 5.7% (active) | -18% (active) | 6.32% (active) | -62.7% (active) | -25% (active) | 13.5% (inactive) | -35.6% (active) | 
Cn1ncc2c(C(=O)c3ccc(F)cc3)nc(C(C)(C)C)nc21 | 103% (inactive) | 98.9% (inactive) | 96.2% (inactive) | 93.9% (inactive) | 82% (inactive) | 99.1% (inactive) | 89.5% (inactive) | 58.4% (inactive) | 103% (inactive) | 92.6% (inactive) | 102% (inactive) | 100% (inactive) | 105% (inactive) |  | 103% (inactive) | 98.6% (inactive) | 96.5% (inactive) | 107% (inactive) | 107% (inactive) | 
O=C(/C=C/c1cccc(Br)c1)c1cccc(OCCCCOc2cccc(C(=O)/C=C/c3cccc(Br)c3)c2)c1 | 104% (inactive) | 101% (inactive) | 99.7% (inactive) | 91.4% (inactive) | 115% (inactive) | 101% (inactive) | 100% (inactive) | 113% (inactive) | 105% (inactive) | 90.4% (inactive) | 98.5% (inactive) | 56.8% (inactive) | 105% (inactive) | 107% (inactive) | 101% (inactive) | 105% (inactive) | 101% (inactive) | 106% (inactive) |  | 
Nc1nc(=O)n([C@H]2C[C@H](O)[C@@H](CO)O2)cc1C=O | 109% (inactive) | 112% (inactive) | -19.5% (active) | 101% (inactive) | 108% (inactive) | 107% (inactive) | 82.1% (inactive) | 121% (inactive) | 57.7% (inactive) | 92% (inactive) | 107% (inactive) | 110% (inactive) | 11.3% (inactive) | 116% (inactive) | 106% (inactive) | 116% (inactive) | 129% (inactive) | 9.49% (active) |  | 
COC(=O)c1ccc(NC2=C(Cl)C(=O)C(C)=C(C)C2=O)cc1 | 69.1% (inactive) | 53.2% (inactive) | 80.2% (inactive) | 65.1% (inactive) | 112% (inactive) | 63.2% (inactive) | 43.3% (inactive) | 58.6% (inactive) | 9.06% (active) | 9.07% (active) | 13.6% (inactive) | 36.5% (inactive) | 77.9% (inactive) | 86.2% (inactive) | 70.4% (inactive) | 30.1% (inactive) | 77.1% (inactive) | 65.2% (inactive) | 32.4% (inactive) | 
CC1=C(C)C(=O)C(Nc2ccc3c(c2)OCCO3)=C(Br)C1=O | 114% (inactive) | 73.7% (inactive) | 99.7% (inactive) | 95.8% (inactive) | 135% (inactive) | 101% (inactive) | 102% (inactive) | 103% (inactive) | 13.2% (inactive) | -7.79% (active) | 77.6% (inactive) | 100% (inactive) | 100% (inactive) |  | 102% (inactive) | 109% (inactive) | 97.3% (inactive) | 97.3% (inactive) |  | 108% (inactive)
NS(=O)(=O)c1ccc(Nc2nc(N/N=C/c3ccc4c(c3)OCO4)nc(Nc3ccccc3)n2)cc1 | 55.8% (inactive) | 73.2% (inactive) | 54.3% (inactive) | 76.8% (inactive) | 96.6% (inactive) | 57.8% (inactive) | 45.4% (inactive) | 51.1% (inactive) | 16.3% (inactive) | 11.2% (inactive) | 20% (inactive) | 54.3% (inactive) | 49.7% (inactive) |  | 36.6% (inactive) |  | 52% (inactive) | 90.9% (inactive) | 55.5% (inactive) | 
COc1ccccc1N1CCN(C2=C(Cl)C(=O)c3ncccc3C2=O)CC1 | 95.5% (inactive) | 98.2% (inactive) | 88.3% (inactive) | 44.5% (inactive) | 148% (inactive) | 45.7% (inactive) | 63.6% (inactive) | 115% (inactive) | 11.5% (inactive) | 38.3% (inactive) | 12.4% (inactive) | 79.4% (inactive) | 90.5% (inactive) | 90.5% (inactive) | 86.3% (inactive) |  | 87.2% (inactive) | 81.7% (inactive) | 85.7% (inactive) | 
COc1cc2oc(-c3cccc(NC(=O)[C@@H](N)C(C)C)c3)cc(=O)c2c(OC)c1OC | 102% (inactive) | 98.4% (inactive) | 101% (inactive) | 76.3% (inactive) | 97.7% (inactive) | 100% (inactive) | 91.1% (inactive) | 95.7% (inactive) | 97.9% (inactive) | 99.9% (inactive) | 76.9% (inactive) | 88.2% (inactive) | 99% (inactive) | 104% (inactive) | 103% (inactive) | 108% (inactive) | 112% (inactive) | 107% (inactive) | 107% (inactive) | 
O=C(CCCCCCNC(=O)C(O)(O)C(F)(F)F)Nc1ccc(Br)cc1 | -24.7% (active) | 33.3% (inactive) | 20.1% (inactive) | -2.06% (active) | -2.6% (active) | -15.8% (active) | -13.9% (active) | -13.9% (active) | 23.9% (inactive) | 13.2% (inactive) | 8.58% (active) | 20.7% (inactive) | 7.83% (active) | -13.4% (active) | 15.7% (inactive) | -12.8% (active) | 15.7% (inactive) | 16.9% (inactive) | 28.5% (inactive) | 
CC1=C(C)C(=O)C(Nc2cccc(C(=O)OC(C)(C)C)c2)=CC1=O | 82.4% (inactive) | 81.2% (inactive) | 61.3% (inactive) | 66.4% (inactive) | 125% (inactive) | 86.4% (inactive) | 71.5% (inactive) | 66.9% (inactive) | 78.8% (inactive) | 65% (inactive) | 81.8% (inactive) | 75.8% (inactive) | 82.2% (inactive) | 90.5% (inactive) | 72.9% (inactive) | 6.18% (active) | 79.4% (inactive) | 76% (inactive) | 34.9% (inactive) | 
O=C(CCCCCCN1CC(=O)N2[C@@H](C3CC3)c3[nH]c4ccccc4c3C[C@H]2C1=O)NO | 76.5% (inactive) | 85.7% (inactive) | 79% (inactive) | 70.1% (inactive) | 79.2% (inactive) | 67.6% (inactive) | 69.3% (inactive) | 98.8% (inactive) | 19.9% (inactive) | 16% (inactive) | 36.5% (inactive) | 56.2% (inactive) | 37.5% (inactive) | 102% (inactive) | 89.2% (inactive) |  | 62% (inactive) | 75.7% (inactive) | 97.6% (inactive) | 
